Experimental findings from PubChem BioAssay (NCATS) are described below.

SMILES strings stand for the structures. Records with an inconclusive call do not appear. Active and inactive are the calls of the source. Calls come from the whole dose curve; as a rule, active = well fitted inhibition curve with a large enough effect; inconclusive = small, poorly fitted or top-dose-only effect; inactive = flat fitted curve, though single readings scatter.
% is set by controls: 0 for no effect and ±100 for the full control effect; potency is the fitted concentration of half-maximal effect.

The test system of this test is MCC-26. As to the kind of experiment: qHTS assay to identify novel small-molecules to repurpose for Merkel cell carcinoma treatment (AID 1296009). Note: nearly all actives have a fitted effect of over 60% in size. The following applies: MCC and control cell lines, CellTiter-Glo viability, 72 h; series mostly up to 46 µM; activity change, negative = cytotoxicity: at the top concentration. From the text: MCC is a rare and aggressive neuroendocrine skin cancer with limited treatment options. Approximately 80% of MCCs have the Merkel cell polyomavirus (MCPyV) DNA integrated into the host genome (virus-positive: VP-MCC) and viral oncogenes drive oncogenesis. The remaining MCCs are virus-negative (VN-MCC) and are caused by UV mutagenesis. To identify novel treatments for VP-MCC and/or VN-MCC we screened three VP-MCC cell lines (WAGA, MKL-1, MKL-2), three VN-MCC cell lines (MCC-13, MCC-26, UISO), and four immortalized, non-transformed control cell lines (HaCaT, HEK293T, CRL7250, NIH-3T3) against ~2,400 compounds in the NCGC Pharmaceutical Collection (NPC) and ~1,900 compounds in the Mechanism Interrogation PlatE (MiPE). Using cell viability as a readout (CellTiter-Glo assay) we found both overlapping and distinct drugs that can be repurposed for the treatment of VP-MCC and VN-MCC.
A high-throughput screen was conducted in 1536-well white flat bottom plates (Corning) on a Kalypsys robotic system. Cell lines WAGA, MKL-1, MKL-2, MCC-13, MCC-26, UISO, HaCaT, HEK293T, CRL7250, and NIH-3T3 were screened against 2 small molecule annotated drug libraries NPC and MIPE in dose response (8 and 11 pt. respectively) measuring cell viability after 72 hours of incubation. […] A 1,536 pintool (Kalypsys) was used to transfer 23 nL of compound in DMSO to the 1,536-well assay plates. After 72 hr incubation at 37 degree celsius, 2.5 uL of CellTiter-Glo (Promega) was dispensed into each well using a BiorapTR. Plates were incubated at room temperature for 10 min, transferred to a ViewLux (PerkinElmer) and the luminescence was recorded using an exposure time of 2 seconds. Relative luminescence units (RLUs) were normalized to in-plate controls (no cells as a positive (cytotoxicity) control, DMSO as negative control) and the normalized data was processed using NCATS in-house software.
On the technique in general: Quantitative high-throughput screening tests each substance at several concentrations.
Turning to `CCCCC1C(=O)N(c2ccccc2)N(c2ccc(O)cc2)C1=O` (stereo not given), the “activity change, negative = cytotoxicity” value is -17.4% (inactive). For the compound `C=CCCCCCCCCC(=O)O`, the “activity change, negative = cytotoxicity” value is 2.51% (inactive). Consider `CC1(C)S[C@@H]2[C@H](NC(=O)[C@H](N)c3ccccc3)C(=O)N2[C@H]1C(=O)O`, for which the “activity change, negative = cytotoxicity” value was 8.37% (inactive). Take `CCC1C(=O)OCC1Cc1cncn1C` (stereo not given): the “activity change, negative = cytotoxicity” value was 1.34% (inactive).

Take `c1ccc2sc(SSc3nc4ccccc4s3)nc2c1`: the “activity change, negative = cytotoxicity” value was 5.49% [at 16.1 µM] (inactive). Regarding `O=C(/C=C/c1ccccc1)NCCO`, the “activity change, negative = cytotoxicity” value is -0.844% (inactive). Consider `NCCO`, for which the “activity change, negative = cytotoxicity” value was 5.36% [at 92.7 µM] (inactive). For `c1ccc2sc(SN3CCOCC3)nc2c1`, the “activity change, negative = cytotoxicity” value is 0.525% (inactive). Consider `c1ccc(CCNc2nc(-c3ccccc3)cs2)cc1`, for which the “activity change, negative = cytotoxicity” value is -9.23% (inactive). For the compound `C#CC1(O)CC[C@H]2[C@@H]3CCC4=CCCC[C@@H]4[C@H]3CC[C@@]21C` (stereo not given in full), the “activity change, negative = cytotoxicity” value was -7.11% (inactive). Turning to `CC(C(=O)O)c1ccc(C(=O)c2ccccc2)s1` (stereo not given), the “activity change, negative = cytotoxicity” value is 1.14% (inactive).

`CC(=O)SCC(CC(=O)c1ccc(C)cc1)C(=O)O` (stereo not given): the “activity change, negative = cytotoxicity” value was 3.95% (inactive). As to `CC(C(=O)O)c1ccc2c(c1)[nH]c1ccc(Cl)cc12` (stereo not given), the “activity change, negative = cytotoxicity” value was -7.93% (inactive).

As to `Cc1nc2ccccc2n1Cc1ccc(Cl)cc1`, the “activity change, negative = cytotoxicity” value was -13.4% (inactive).

With `Oc1c(Br)cc(Br)c2cccnc12`, the “activity change, negative = cytotoxicity” value is -24.8% (inactive). The same measure, in the same setting: with `O=C(OCc1ccccc1)c1ccccc1` the figure was 6.94% (inactive); with `CCCCCCCC/C=C/C(=O)O`, -0.82% (inactive). As to `O=c1cc(-c2ccccc2)oc2ccccc12`, the “activity change, negative = cytotoxicity” value is -10.6% [at 92.7 µM] (inactive).

For the compound `COc1cc2c3cc1Oc1cc(ccc1O)C[C@@H]1c4c(cc(OC)c(O)c4Oc4ccc(cc4)C[C@@H]3N(C)CC2)CC[N+]1(C)C`, the “activity change, negative = cytotoxicity” value is -0.724% (inactive). Regarding `Nc1ccc([N+](=O)[O-])cc1O`, the “activity change, negative = cytotoxicity” value was -4.21% [at 92.7 µM] (inactive). `O=c1[nH]c2ccccc2n1CCCN1CCN(C(c2ccccc2)c2ccccc2)CC1`: the “activity change, negative = cytotoxicity” value was -26.7% (inactive). On to `O=C(O)Cc1ccc(-c2ccccc2)cc1`, for which the “activity change, negative = cytotoxicity” value was 13.2% (inactive). Still for that read-out and setting: the figure for `CCCCCCCCCCCCOCCO` is 9.62% (inactive).

As to `COC(=O)c1nc(Cl)c(Cl)nc1N`, the Potency was 8.41 µM (active). As for `Cc1[nH]cnc1CN1CCc2c(c3ccccc3n2C)C1=O`, the “activity change, negative = cytotoxicity” value was 8.82% (inactive). For the compound `N=C(N)N`, the “activity change, negative = cytotoxicity” value is -1.1% (inactive). As to `O=C(O)Cc1ccc2c(c1)C(=O)c1ccccc1CO2`, the “activity change, negative = cytotoxicity” value is 4.23% (inactive). Take `Clc1ccccc1-c1nc(-c2ccncc2)no1`: the “activity change, negative = cytotoxicity” value is -1.21% (inactive). With `CN1CCN(c2cc3c(nn2)Oc2ccccc2N3C)CC1`, the “activity change, negative = cytotoxicity” value was 3.77% [at 16.1 µM] (inactive). For the compound `CCOc1ccc2nc(S(N)(=O)=O)sc2c1`, the “activity change, negative = cytotoxicity” value is -9.44% (inactive).

For `COc1cc(NC(C)CCCN)c2ncccc2c1` (stereo not given), the “activity change, negative = cytotoxicity” value was -12.3% (inactive).

Regarding `O=C1CN(/N=C/c2ccc([N+](=O)[O-])o2)C(=O)N1`, the “activity change, negative = cytotoxicity” value was -4.33% (inactive). For `CCCCCCCCCCCCCCCCCC(=O)O`, the “activity change, negative = cytotoxicity” value was 9.56% (inactive). Take `Nc1c(CC(=O)O)cccc1C(=O)c1ccc(Br)cc1`: the “activity change, negative = cytotoxicity” value is 4.12% (inactive). For the compound `Nc1cc(-c2ccncc2)c[nH]c1=O`, the “activity change, negative = cytotoxicity” value is 7.34% (inactive).

Take `CC(C)(C)c1nnc(NS(=O)(=O)c2ccc(N)cc2)s1`: the “activity change, negative = cytotoxicity” value is -7.17% (inactive). In the case of `Cc1ccc(C(=O)c2ccc(CC(=O)O)n2C)cc1`, the “activity change, negative = cytotoxicity” value was 4.02% (inactive). For `O=C(O)/C=C\C(=O)O`, the “activity change, negative = cytotoxicity” value is -2.43% (inactive). For the compound `CCCCCCOc1ccccc1C(N)=O`, the “activity change, negative = cytotoxicity” value is -13.4% (inactive). On the same count and under the same terms, the figure for `CNC(=O)c1c(I)c(NC(=O)CCCCC(=O)Nc2c(I)c(C(=O)O)c(I)c(C(=O)NC)c2I)c(I)c(C(=O)O)c1I` is -15.2% (inactive).
